# Measurements reported in PubChem BioAssay (EPA / NIEHS).
# Values joined by “and” are separate entries in the source; they are usually repeats but may differ in a detail not shown here. Equal entries are not always repeated. Active and inactive are the calls of the source. Rule for the calls: active = hit-call score of the fitted dose curve at least 0.9, where 1 is the maximum; inactive = score below 0.9.
# Read-out: Cytochrome P450 (CYP2B6), CYP2B6 (gene 1555)
# Assay: LTEA_HepaRG_CYP2B6: Life Technologies and Expression Analysis (LTEA) Assay for Cytochrome P450 (CYP2B6) using HepaRG (AID 2283481)
# Conditions: mRNA level, 48 h; actives raise or lower the signal
# Method in brief: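 HepaRG cells plated 48 h, switched to serum-free induction medium, then dosed 48 h (8 points, half-log from 100 uM, 0.5% DMSO). RNA isolated; CYP2B6 expression measured by qRT-PCR; gain or loss fitted relative to DMSO.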
Structure (SMILES),AC50,outcome
O=C(Nc1ccccc1)Nc1ccnc(Cl)c1,88.4 µM (active),–
O=C(O)c1nc(Cl)ccc1Cl,–,inactive
O=C(O)COc1nc(Cl)c(Cl)cc1Cl,51 µM (active),–
CC(Oc1ccc(Cl)cc1Cl)C(=O)O (stereo not given),–,inactive
CCCCNC(=O)OCC#CI,30.6 µM (active),–
COc1ccc(C(c2ccc(OC)cc2)C(Cl)(Cl)Cl)cc1,12.4 µM (active),–
CCNc1nc(Cl)nc(NCC)n1,11.3 µM (active),–
C=CC1(C)OC(=O)N(c2cc(Cl)cc(Cl)c2)C1=O (stereo not given),7.99 µM (active),–
CCOC(=O)CC(SP(=S)(OC)OC)C(=O)OCC (stereo not given),50 µM (active),–
Fc1ccc(Oc2ccnc3cc(Cl)cc(Cl)c23)cc1,11.9 µM (active),–
OC(c1ccc(Cl)cc1)(c1cncnc1)c1ccccc1Cl (stereo not given),91.3 µM (active),–
N#CC(CCc1ccc(Cl)cc1)(Cn1cncn1)c1ccccc1 (stereo not given),50 µM (active),–
N#Cc1nn(-c2c(Cl)cc(C(F)(F)F)cc2Cl)c(N)c1S(=O)C(F)(F)F (stereo not given),28.9 µM (active),–
CC1COC(Cn2cncn2)(c2ccc(Oc3ccc(Cl)cc3)cc2Cl)O1 (stereo not given),9.66 µM (active),–
COP(=S)(OC)Oc1nc(Cl)c(Cl)cc1Cl,–,inactive
CCCN(CCC)c1c([N+](=O)[O-])cc(S(N)(=O)=O)cc1[N+](=O)[O-],11.1 µM (active) and 11.9 µM (active) and 10.7 µM (active),–
COC(=O)C=C(C)OP(=O)(OC)OC,–,inactive
CS/C(C)=N/OC(=O)N(C)SN(C)C(=O)O/N=C(\C)SC,–,inactive
CCOP(=S)(OCC)SCn1c(=O)oc2cc(Cl)ccc21,17.7 µM (active),–
COC(=O)C(C)Oc1ccc(Oc2ccc(Cl)cc2Cl)cc1 (stereo not given),–,inactive
CNC(=S)S,29.7 µM (active),–
C=CCC1=C(C)C(OC(=O)C2C(C=C(C)C)C2(C)C)CC1=O (stereo not given),12.1 µM (active) and 90.6 µM (active) and 11.7 µM (active),–
CCc1nn(C)c(C(=O)NCc2ccc(C(C)(C)C)cc2)c1Cl,0.346 µM (active),–
C=CCC1=C(C)[C@@H](OC(=O)[C@@H]2[C@@H](C=C(C)C)C2(C)C)CC1=O,85.4 µM (active),–
COc1nc(NC(C)C)nc(NC(C)C)n1,6.01 µM (active),–
